# Assay outcomes from PubChem.
# Hits are enriched below; roughly 2.4% of the tested compounds scored in any of these assays.
# PTHR1 agonist: agonists of human PTHR1 parathyroid hormone receptor | Q03431 | HEK293 GP2 PTHR1 cells, GloSensor cAMP luminescence, 1 h | Potency, µM (series often up to 115 µM), for inactives: at the top dose activation, usual class: activators | 0.075% of 410,000 active | AID 743266; also: potency is read from the fitted curve at half-maximal effect; nearly all actives have a fitted effect of over 55% in size
# Target sequence (Q03431 whole entry, looked up): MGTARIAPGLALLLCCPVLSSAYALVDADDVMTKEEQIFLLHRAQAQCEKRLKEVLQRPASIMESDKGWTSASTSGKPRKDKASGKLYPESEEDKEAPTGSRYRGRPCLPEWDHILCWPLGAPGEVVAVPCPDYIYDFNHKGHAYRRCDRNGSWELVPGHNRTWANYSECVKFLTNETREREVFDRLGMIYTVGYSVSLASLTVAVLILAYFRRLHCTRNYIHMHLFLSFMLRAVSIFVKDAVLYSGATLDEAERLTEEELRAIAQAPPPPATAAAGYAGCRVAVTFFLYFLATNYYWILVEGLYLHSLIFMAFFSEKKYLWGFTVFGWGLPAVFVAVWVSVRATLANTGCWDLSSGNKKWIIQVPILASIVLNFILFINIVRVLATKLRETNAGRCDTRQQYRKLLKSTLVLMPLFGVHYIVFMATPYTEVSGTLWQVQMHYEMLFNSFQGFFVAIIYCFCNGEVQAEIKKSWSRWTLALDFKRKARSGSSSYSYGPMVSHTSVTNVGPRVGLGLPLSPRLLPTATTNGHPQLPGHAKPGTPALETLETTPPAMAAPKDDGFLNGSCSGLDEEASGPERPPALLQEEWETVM
#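 HEK-293-derived GP2 cells expressing PTHR1 and a GloSensor cAMP reporter, 3,000/well, plated overnight, given luciferin plus IBMX (each 0.5 mM as added) for 1 h at 37 °C, then compound for 1 h at 37 °C. Luminescence was read after 15 min at room temperature.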
# TRHR agonist: agonists of human TRH receptor | activation, % at 2 µM | TRHR cells, calcium flux fluo-8, FDSS agonist mode | P34981 | 0.18% of 360,000 active; in the data active = activation above about 30%; also: 0% is about no effect
#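 Fluo-8-loaded TRHR cells; 10 s baseline, compound added, kinetic Ca2+ fluorescence read 1/s, agonist mode.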
# GLP-1R agonist: activates the human GLP-1 receptor | HEK293 GLP-1R CRE-luciferase, luminescence, 4-6 h; cells express a hypersensitive GLP-1R form | Potency, µM (highest dose often 45.6 µM), without a hit: at the highest dose activation, actives largely listed as activators | 0.007% of 380,000 active | AID 624172; also: potency is read from the fitted curve at half-maximal effect; % of control where 0% means no effect
# GLP-1R inv ag: inverse agonists of human GLP-1 receptor | Potency, µM (titrated, usually from 38.3 µM), for the others: top-dose activity change, negative = inhibition, hits mostly inhibitors | 1.6% of 410,000 active | AID 624417 | HEK293 GLP-1R CRE-luciferase, luminescence, 24 h; GLP-1R form is constitutively active; also: potency is read from the fitted curve at half-maximal effect; % is scaled to controls: 0 for no effect and ±100 for the full control effect; nearly all actives have a fitted effect of over 55% in size
#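 Using stably transfected HEK293 (constitutively active GLP-1R, cAMP-luciferase reporter), compounds were incubated 24 hr and luciferase measured by luminescence.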
# TRHR enhancer: TRH receptor (human) allosteric enhancement | TRHR cells, fluo-8 calcium fluorescence, EC20 TRH enhancement | 0.66% of 360,000 active | enhancement, % at 2 µM; in the data active = enhancement above about 30%; also: 0% is about no effect
#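 TRHR-expressing cells loaded with fluo-8 calcium dye were read kinetically (ex 480/em 530) during compound addition, then stimulated with an EC20 of TRH (10 nM final). Enhancement of the Gq-mediated intracellular calcium response was scored.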
# GLP1R cytotox: cytotoxicity in counter-screen for GLP-1R inverse agonists | HEK293 cAMP-luciferase reporter cells, luminescence, 24 h | Potency, µM (titrated, usually from 38.3 µM), for the others: top-dose activity change, negative = inhibition, usual class: inhibitors | 0.13% of 410,000 active;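 also: loss of luciferase light is scored as toxicity; potency is read from the fitted curve at half-maximal effect; % is scaled to controls: 0 for no effect and ±100 for the full control effect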
#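 Quantitative HTS format, 1536 wells, 200 cells/uL seeded. Compounds: 23 nL, 24 h, 37 °C. Detection: luciferase reagent, luminescence at 12 min RT; decreased signal taken as cytotoxic.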
# * marks the source's active call; other numbers are inactive results; i = inactive; u = inconclusive; x = not tested or not shown; ! = not confirmed by another sample; [ ] = remark or other dose. Unless noted, calls follow the shape of the dose curve; as a rule, active = well fitted curve in the direction sought with a large enough effect; inconclusive = small, poorly fitted or top-dose-only effect, or another doubt; inactive = no such curve, though single readings can be large; an effect the other way counts as inactive or inconclusive.
SMILES,PTHR1 agonist,TRHR agonist,GLP-1R agonist,GLP-1R inv ag,TRHR enhancer,GLP1R cytotox
CC(=O)c1cccc(NC(=O)c2cc(-c3ccc4c(c3)OCCO4)on2)c1,-23%,-1,x,u,-1,-8%
Cc1nn(-c2c(Cl)cc(Cl)cc2Cl)c(=O)c2ccccc12,-13%,-1,-2%,8.9µM*,2,7%
Cc1c(NC(=O)/C(C#N)=C/c2ccc(-c3cc(Cl)ccc3Cl)o2)c(=O)n(-c2ccccc2)n1C,i,0,-1%,u,34*,u
N#C/C(=C\c1ccc(F)cc1)c1nc(-c2ccc(-c3ccccc3)cc2)cs1,-5%,0,x,9%,-3,-6%
CCc1ccc(NC(=O)CN(c2ccc(Cl)cc2)S(=O)(=O)c2ccsc2C(=O)OC)cc1,-13%,-1,x,3.2µM*,-2,1%
CCc1cc(C(=O)OC)c(NC(=O)CCC(=O)O)s1,i,-1,0%,2%,3,-11%
O=S(=O)(c1cccs1)N1CCN(CCOc2ccc(Cl)cc2)CC1,-37%,3,11%,u,-4,-9%
CCOc1cc(/C=C2\CN(CC)C/C(=C\c3ccc(O)c(OCC)c3)C2=O)ccc1O,-21%,6,-5%,10µM*,2,-1%
CC1CC(=O)c2ccccc2C1C (configuration not stated),-14%,x,2%,-1%,x,3%
O=C(c1ccc(Cl)cc1)c1c[nH]c(C(=O)NNc2cccc(Cl)n2)c1,i,1,16%,u,2,u
CCC1=Nc2cc(C(=O)NCc3ccc(C)cc3)ccc2Sc2ccc(C)cc21,i,0,x,7.1µM*,-1,-20%
C=CCC[C@@H](Cc1ccc(F)cc1)C(=O)OC[C@@H](NC(=O)[C@@H](CC=C)CC(=O)N[C@@H](CO)Cc1ccccc1)C(C)(C)C,-23%,x,-2%,10µM*,x,-22%
O=C(CN1C(=O)C2(OCCCO2)c2ccccc21)NCCc1ccccc1,-15%,0,-4%,4%,-3,9%
CSc1ccc(Cn2c(C)c(C(=O)NCc3ccc(Cl)c(Cl)c3)sc2=O)cc1,-7%,x,-4%,u,x,-3%
Cc1cccc2nc(-c3ccco3)c(Nc3ccc4c(c3)OCO4)n12,-21%,-1,11%,8.9µM*,2,-24%
CN(C)C(=O)C1CC(=O)OC12CCCCC2 (configuration not stated),i,0,3%,10%,1,-1%
Cc1ccc(NC(=O)CSc2nnc([C@@H]3CCCN3C(=O)OC(C)(C)C)o2)c(C)c1,-11%[57.5 µM],0,7%,0%,-5,-13%
CN1CCCN(C(=O)c2cc(-c3cccc4ccccc34)nc3ccccc23)CC1,-12%,1,16%,7.9µM*,3,-17%
O=[N+]([O-])c1cc(S(=O)(=O)N2CCCCCC2)ccc1Cl,-45%,-1,-6%,u,0,11µM*
COc1ccc(C2=NN(C(C)=O)CC2c2cccc([N+](=O)[O-])c2)cc1 (configuration not stated),i,-1,24%,-20%,-1,-10%
COc1ccc(C(C)(C)C)cc1NC(=O)COC(=O)c1nc2nccc(C)n2n1,-21%,0,1%,-19%,-1,7%
Cc1ccc(OC(=O)c2cc(C)nn2C(C)(C)C)cc1,i,0,-6%,8%,36*,-7%
Cc1ccc(NS(=O)(=O)c2ccc(-n3cccn3)cc2)c(C)c1,-13%,0,3%,10µM*,1,11%
COc1ccc(C2C(C#N)=C(N)N(N(C)C)C3=C2C(=O)CC(C)(C)C3)cc1OC (configuration not stated),i,1,8%,23%,-1,0%
Cc1ccc(CN2CCC(Oc3cccc(C(=O)N(C)CCN(C)C)c3)CC2)cc1C,i,1,5%,4µM*,1,u
SMILES,PTHR1 agonist,TRHR agonist,GLP-1R agonist,GLP-1R inv ag,TRHR enhancer,GLP1R cytotox
COc1ccccc1NS(=O)(=O)c1ccc(NC(=O)c2ccncc2)cc1,-31%,1,-1%,12%,38*,-10%
CCN(CC)CCNC(=S)Nc1ccc2nc(N3CCN(CC)CC3)cc(C)c2c1,-7%,1,6%,2.5µM*,0,u
O=c1c(-c2ccccc2)nc2ccccc2n1C(CCc1ccccc1)c1nc2ccccc2[nH]1 (configuration not stated),0%,x,x,10µM*,x,-15%
O=C1CSC(=S)N1c1cccnc1,-11%[57.5 µM],1,0%,0%,2,-29%
CC(C(=O)OCC(=O)Nc1ncc(Cl)cc1Cl)N1C(=O)c2ccccc2C1=O (configuration not stated),-17%[57.5 µM],0,-6%,-3%,7,-2%
Cc1ccc(C(=O)c2c[nH]c(C(=O)NCCCN3CCOCC3)c2)cc1,i,0,-10%,0%,4,-24%
COc1ccc(S(=O)(=O)N2CCCCC2)cc1NC(=O)CN(Cc1ccco1)Cc1ccco1,-36%,0,5%,u,-6,-5%
C/C=C/c1ccc2c(c1)O[C@@H](CN(C)C(=O)c1ccc(F)cc1)[C@@H](C)CN([C@H](C)CO)S2(=O)=O,-29%,x,0%,14%,x,-4%
CC1(C(=O)NS(=O)(=O)Cc2cccc(Cl)c2)CCN1C(=O)C1(c2ccc(Cl)cc2)CC1 (configuration not stated),i,x,-2%,u,x,-13%
Oc1ccc(NC(=S)N=Nc2c(O)[nH]c3ccccc23)cc1,-13%,-1,0%,-1%,1,u
CN(C)CCN1C(=O)c2cccc3cc([N+](=O)[O-])cc(c23)C1=O,i,x,-19%,1.8µM*,x,u
CCCCCN1C(C(=O)c2ccccc2)=C(OC(=O)CC)c2ccccc2S1(=O)=O,-6%,1,x,13µM*,-1,-12%
Cc1cc(C)c(NC(=S)N(CCN2CCCCC2)Cc2ccco2)c(C)c1,i,1,7%,u,2,u
CCOC(=O)c1ccc(NS(=O)(=O)c2cc3c(cc2C)NC(=O)CO3)cc1,i,0,4%,10%,2,0%
CCOC(=O)c1ccccc1NC(=O)Cc1ccccc1OC,-9%[57.5 µM],0,22%,-24%,-4,2%
COC(c1ccccc1)(c1ccccc1)C(Oc1nccc(C)n1)C(=O)O (configuration not stated),i,0,12%,u,31*,-3%
CC(Oc1ccc(Cl)cc1Cl)c1nc(-c2ccccn2)no1 (configuration not stated),-23%,0,21%,u,0,9%
CCc1noc(C)c1C(=O)N1CCCSC1=Nc1ccccc1Cl,-47%,0,7%,u,0,1%
